This passage reports AC50 and outcome results from PubChem BioAssay (EPA / NIEHS).

“And” between values parts separate entries of the source, which are not always exact repeats. Equal values may be shown once. The source made the active and inactive calls. How the source made its calls: active means hit-call score of the fitted dose curve at least 0.9, where 1 is the maximum; inactive means score below 0.9.

Test [1] in a line: APR_HepG2_NuclearSize_72hr: Apredica 72-hour HepG2 Assay for Nuclear Size (AID 2282925). Conditions: high-content imaging, actives raise or lower the signal. The gist of the method:
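HepG2; cpd 0.39–200 uM, 10 conc, duplicate; 72 h; DMSO 0.5% v/v; fix 3.7% formaldehyde 30 min RT; Triton permeabilization; Hoechst 2 ug/mL; HCS imaging 20x; nuclear diameter; gain/loss fit vs DMSO.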

The nature of test [2]: ATG_CRE_CIS: Attagene CIS-FACTORIAL HepG2 Assay for human cAMP Responsive Element (CRE) binding protein 3 (AID 2282926). Conditions: HepG2 CRE cis-reporter, Attagene multiplexed mRNA; actives raise or lower the signal. An outline of the steps:
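We dosed HepG2 cells bearing multiple cis-promoter reporter units for 24 h and measured reporter mRNA by RT-PCR with capillary electrophoresis detection. Bidirectional concentration-response fitting used DMSO as negative control.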

Test [3] deals with CCAAT/enhancer-binding protein beta (Homo sapiens) (UniProt P17676). The test can be described thus: ATG_C_EBP_CIS: Attagene CIS-FACTORIAL HepG2 Assay for human CCAAT/Enhancer Binding Protein (C/EBP) beta (AID 2282927). Conditions: HepG2 Attagene cis-factorial transcription factor reporter; actives raise or lower the signal. An outline of the steps: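 Changes in reporter mRNA, rather than exogenous chimeric receptor activity, reflect native C/EBP signalling in transfected HepG2 cells dosed for 24 h; transcripts are detected by RT-PCR and capillary electrophoresis.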
Sequence of CCAAT/enhancer-binding protein beta (Homo sapiens) (P17676 whole entry, looked up): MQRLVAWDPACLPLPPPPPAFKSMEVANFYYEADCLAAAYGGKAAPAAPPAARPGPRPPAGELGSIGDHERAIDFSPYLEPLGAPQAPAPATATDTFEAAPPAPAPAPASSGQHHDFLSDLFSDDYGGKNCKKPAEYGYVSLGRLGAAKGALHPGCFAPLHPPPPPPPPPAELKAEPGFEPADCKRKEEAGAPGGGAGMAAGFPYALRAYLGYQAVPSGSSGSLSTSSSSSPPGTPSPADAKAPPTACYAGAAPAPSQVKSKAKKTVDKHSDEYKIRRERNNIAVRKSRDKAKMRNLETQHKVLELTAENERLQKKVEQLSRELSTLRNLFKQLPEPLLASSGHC

Test [4] can be described thus: ATG_CMV_CIS: Attagene CIS-FACTORIAL HepG2 Assay for human CMV (Internal Marker) (AID 2282928).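 Further: endpoint acts as a background internal control marker rather than a target.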 Conditions: HepG2 CMV promoter reporter, transcription factor profiling; actives raise or lower the signal. An outline of the steps: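 CMV internal-marker background readout in transiently transfected HepG2 cells bearing cis-regulated reporter units. Reporter mRNA is measured 24 h after dosing by RT-PCR and capillary electrophoresis, with bidirectional fitting against DMSO.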

Test [5] is described as follows: ATG_DR4_LXR_CIS: Attagene CIS-FACTORIAL HepG2 Assay for human Liver X Receptor (LXR), DR4 submotif (AID 2282929). Conditions: HepG2 Attagene DR4 cis-reporter, mRNA transcription; actives raise or lower the signal. An outline of the steps: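 Transiently transfected HepG2 liver cells; cis-regulated reporters; 24 h dosing. RT-PCR plus CE read-out of reporter mRNA. DMSO baseline, bidirectional curve fitting.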

For test [6], the target named is Aryl hydrocarbon receptor (Homo sapiens) (UniProt P35869). Briefly: ATG_Ahr_CIS: Attagene CIS-FACTORIAL HepG2 Assay for human Aryl Hydrocarbon Receptor (Ahr) (AID 2282930). Conditions: HepG2 AhR cis-factorial reporter transcription; actives raise or lower the signal. The gist of the method:
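HepG2, transient MRTU (cis) transfection, 24 h exposure. RNA → cDNA → PCR → 6-FAM primer extension → HpaI 2 h 37 C → CE. Fit: bidirectional, DMSO baseline.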

Test [7] in a line: ATG_AP_1_CIS: Attagene CIS-FACTORIAL HepG2 Assay for human Activator Protein 1 (AP-1) (AID 2282931). Conditions: HepG2 Attagene cis-factorial AP-1 reporter mRNA; actives raise or lower the signal. An outline of the steps:
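We transfected HepG2 cells transiently with a set of cis-regulated reporter transcription units, dosed them for 24 h, and quantified reporter mRNA via RT-PCR and capillary electrophoresis, scoring gain or loss of signal relative to DMSO.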

Test [8] in a line: ATG_BRE_CIS: Attagene CIS-FACTORIAL HepG2 Assay for human Bone Morphogenetic Protein (BMP) Response Element (BRE) (AID 2282933). To be noted: HepG2 BMP response element reporter, Attagene transcription factor profiling; actives raise or lower the signal. The gist of the method:
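Endogenous transcription factor activity at a BMP response element was monitored in transfected HepG2 cells 24 h after dosing. Fluorescent RT-PCR products were resolved by capillary electrophoresis, and activity was fitted in both directions versus DMSO.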

For test [9], the target named is Retinoic acid receptor alpha (Homo sapiens) (UniProt P10276). The test can be described thus: ATG_DR5_RAR_CIS: Attagene CIS-FACTORIAL HepG2 Assay for human Retinoic Acid Receptor Alpha (RARE), DR5 submotif (AID 2282934). Conditions: HepG2 Attagene cis-factorial RARE DR5 reporter, mRNA; actives raise or lower the signal. The gist of the method:
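HepG2, transient cis-reporter transfection, 24 h exposure. mRNA readout: RT-PCR, FAM label, HpaI cut, capillary electrophoresis. DMSO baseline, gain/loss fitting.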

Test [10] addresses Transcription factor E2F1 (Homo sapiens) (UniProt Q01094). Briefly: ATG_E2F_CIS: Attagene CIS-FACTORIAL HepG2 Assay for human E2F Transcription Factor 1 (AID 2282935). Conditions: HepG2 Attagene cis-reporter, E2F reporter RNA transcripts; actives raise or lower the signal. The gist of the method:
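Cis-element reporter mRNA induction in transiently transfected HepG2, 24 h exposure. Activity fitted in both directions relative to DMSO negative control.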

Test [11] is described as follows: ATG_E_Box_CIS: Attagene CIS-FACTORIAL HepG2 Assay for human Enhancer Box (E-box) (AID 2282936). To be noted: HepG2 E-box cis-reporter transcription, actives raise or lower the signal. An outline of the steps: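 Cells: HepG2 (human liver), transient MRTU transfection. Exposure 24 h. RNA → oligo(dT) RT → PCR → 6-FAM label → HpaI → CE. Activity fitted both directions relative to DMSO.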

Test [12] is described as follows: ATG_M_61_CIS: Attagene CIS-FACTORIAL HepG2 Assay for M61 Transcription Factor (Internal Marker) (AID 2282937). Conditions: HepG2 Attagene CIS-FACTORIAL M61 internal marker reporter; actives raise or lower the signal. The gist of the method: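 Multiplexed reporter mRNA assay, HepG2 human hepatoma cells, 24 h treatment. Signal: FAM-labelled, HpaI-digested RT-PCR fragments by CE. Fit: bidirectional, baseline DMSO.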

A short description of test [13]: ATG_EGR_CIS: Attagene CIS-FACTORIAL HepG2 Assay for human Early Growth Response 1 (EGR1) (AID 2282938). Conditions: HepG2 Attagene CIS-FACTORIAL EGR reporter mRNA; actives raise or lower the signal. The gist of the method: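 Multiplexed cis-reporter system in human hepatoma HepG2 cells, transiently transfected. Cells are dosed for 24 h; reporter transcripts are amplified, fluorescently tagged and sized by capillary electrophoresis, with DMSO as negative control.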

Test [14] can be described thus: ATG_M_19_CIS: Attagene CIS-FACTORIAL HepG2 Assay for M19 Transcription Factor (Internal Marker) (AID 2282939). To be noted: HepG2 Attagene CIS-FACTORIAL M19 internal marker reporter; actives raise or lower the signal. The gist of the method: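 Background-control endpoint from a multiplexed HepG2 reporter panel. Cells carrying cis-regulated reporter constructs are treated 24 h, then reporter transcripts are amplified, fluorescently labelled and sized by capillary electrophoresis. DMSO defines baseline.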

Test [15] is described as follows: ATG_ERE_CIS: Attagene CIS-FACTORIAL HepG2 Assay for Estrogen Response Element (ERE) (AID 2282940). To be noted: HepG2 ERE cis-reporter, Attagene RNA transcript; actives raise or lower the signal. The gist of the method:
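Cells used were human hepatoma HepG2, transfected with multiple reporter transcription units under cis-regulatory promoters. Reporter mRNA, read 24 h post-dosing via fluorescent RT-PCR products on capillary electrophoresis, was fitted bidirectionally relative to DMSO.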

For test [16], the target named is Hepatocyte nuclear factor 3-beta (Homo sapiens) (UniProt Q9Y261). The test can be described thus: ATG_FoxA2_CIS: Attagene CIS-FACTORIAL HepG2 Assay for human Forkhead box A2 (FOXA2) (AID 2282942). Conditions: HepG2 cis-reporter transcription factor activity, 24 h; actives raise or lower the signal. The gist of the method: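 Multiplexed cis-element reporter assay in transiently transfected HepG2. Twenty-four hours post-dosing, RNA was reverse-transcribed, amplified, FAM-labelled, HpaI-digested and separated by CE. Activity gain or loss relative to DMSO.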
Sequence of Hepatocyte nuclear factor 3-beta (Homo sapiens) (Q9Y261 whole entry, looked up): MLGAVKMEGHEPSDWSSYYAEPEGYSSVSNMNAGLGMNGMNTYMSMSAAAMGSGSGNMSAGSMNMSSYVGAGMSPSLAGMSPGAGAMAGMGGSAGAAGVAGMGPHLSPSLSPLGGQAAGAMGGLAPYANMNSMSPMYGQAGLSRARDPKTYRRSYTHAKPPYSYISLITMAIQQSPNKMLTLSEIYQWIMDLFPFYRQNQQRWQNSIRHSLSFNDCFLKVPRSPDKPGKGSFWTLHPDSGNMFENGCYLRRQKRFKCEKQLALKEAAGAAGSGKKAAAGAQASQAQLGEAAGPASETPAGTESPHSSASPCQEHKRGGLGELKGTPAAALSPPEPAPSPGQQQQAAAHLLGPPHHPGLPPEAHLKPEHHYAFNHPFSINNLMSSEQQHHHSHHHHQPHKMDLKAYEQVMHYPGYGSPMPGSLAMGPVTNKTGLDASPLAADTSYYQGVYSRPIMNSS

A short description of test [17]: ATG_FoxO_CIS: Attagene CIS-FACTORIAL HepG2 Assay for human Forkhead box O (FoxO) (AID 2282943). To be noted: HepG2 Attagene cis-reporter, FoxO element, mRNA; actives raise or lower the signal. The gist of the method:
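Human hepatoma HepG2 cells carry transiently introduced reporter transcription units controlled by cis promoter elements. Chemical treatment lasted 24 h, and mRNA signal was compared with DMSO.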

The nature of test [18]: ATG_GATA_CIS: Attagene CIS-FACTORIAL HepG2 Assay for human GATA Binding Protein (AID 2282944). Conditions: HepG2 GATA cis-element reporter, Attagene multiplex mRNA; actives raise or lower the signal. The gist of the method: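 Endogenous transcription factor activity was captured through cis-promoter-driven reporters in transfected HepG2 cells. After 24 h exposure, reporter transcripts were quantified by RT-PCR with fluorescent capillary electrophoresis, and responses fitted both directions against DMSO.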

Test [19] is described as follows: ATG_AP_2_CIS: Attagene CIS-FACTORIAL HepG2 Assay for human Activator Protein 2 (AP-2) (AID 2282932). Conditions: HepG2 AP-2 cis-reporter, Attagene transcription factor profiling; actives raise or lower the signal. An outline of the steps:
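HepG2, transient MRTU transfection, cis-regulated reporters; 24 h compound exposure; RNA isolated, RT-PCR, 6-FAM labelling, HpaI digest, CE fluorescence. DMSO = negative control/baseline, bidirectional fit.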

Test [20] can be described thus: ATG_Ets_CIS: Attagene CIS-FACTORIAL HepG2 Assay for human Erythroblast Transformation Specific (ETS) (AID 2282941). To be noted: HepG2 ETS cis-reporter transcription, actives raise or lower the signal. An outline of the steps: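 HepG2 cells transfected with multiple cis-regulated reporter units measuring endogenous ETS-driven transcription, 24 h after dosing. Reporter mRNA quantified by RT-PCR with capillary electrophoresis; bidirectional fit relative to DMSO.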

Sequence of Transcription factor E2F1 (Homo sapiens) (Q01094 whole entry, looked up): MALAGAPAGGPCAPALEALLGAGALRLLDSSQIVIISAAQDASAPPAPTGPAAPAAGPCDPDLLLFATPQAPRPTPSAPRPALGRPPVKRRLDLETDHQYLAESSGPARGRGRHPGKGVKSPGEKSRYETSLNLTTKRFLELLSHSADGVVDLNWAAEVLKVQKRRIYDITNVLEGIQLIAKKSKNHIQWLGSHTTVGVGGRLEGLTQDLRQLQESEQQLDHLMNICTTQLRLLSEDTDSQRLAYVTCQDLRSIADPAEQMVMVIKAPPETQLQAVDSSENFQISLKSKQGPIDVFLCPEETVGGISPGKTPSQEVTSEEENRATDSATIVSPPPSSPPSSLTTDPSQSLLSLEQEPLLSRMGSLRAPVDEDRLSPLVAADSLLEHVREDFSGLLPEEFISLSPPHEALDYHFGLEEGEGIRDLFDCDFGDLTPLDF
Sequence of Aryl hydrocarbon receptor (Homo sapiens) (P35869 whole entry, looked up): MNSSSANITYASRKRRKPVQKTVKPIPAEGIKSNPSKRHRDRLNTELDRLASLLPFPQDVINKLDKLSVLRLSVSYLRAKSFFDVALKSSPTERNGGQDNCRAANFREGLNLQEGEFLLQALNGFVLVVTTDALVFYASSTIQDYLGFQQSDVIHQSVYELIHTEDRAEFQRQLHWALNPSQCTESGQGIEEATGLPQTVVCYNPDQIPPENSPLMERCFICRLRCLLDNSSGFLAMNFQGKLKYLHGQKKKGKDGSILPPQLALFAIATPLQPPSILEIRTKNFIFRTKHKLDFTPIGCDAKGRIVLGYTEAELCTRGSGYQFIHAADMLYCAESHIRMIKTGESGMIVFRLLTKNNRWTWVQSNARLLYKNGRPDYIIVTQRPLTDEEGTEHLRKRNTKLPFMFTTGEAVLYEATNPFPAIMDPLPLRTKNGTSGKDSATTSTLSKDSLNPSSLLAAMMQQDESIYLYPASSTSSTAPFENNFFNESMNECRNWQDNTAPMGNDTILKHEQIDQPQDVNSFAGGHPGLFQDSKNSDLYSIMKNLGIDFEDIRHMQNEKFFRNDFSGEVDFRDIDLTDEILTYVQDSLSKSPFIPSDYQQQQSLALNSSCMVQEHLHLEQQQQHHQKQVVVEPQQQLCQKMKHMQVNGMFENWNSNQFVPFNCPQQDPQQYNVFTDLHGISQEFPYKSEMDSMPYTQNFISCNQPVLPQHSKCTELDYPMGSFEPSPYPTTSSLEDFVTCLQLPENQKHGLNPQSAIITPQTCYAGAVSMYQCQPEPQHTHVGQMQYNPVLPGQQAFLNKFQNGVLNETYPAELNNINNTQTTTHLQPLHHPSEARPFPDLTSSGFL
Sequence of Retinoic acid receptor alpha (Homo sapiens) (P10276 whole entry, looked up): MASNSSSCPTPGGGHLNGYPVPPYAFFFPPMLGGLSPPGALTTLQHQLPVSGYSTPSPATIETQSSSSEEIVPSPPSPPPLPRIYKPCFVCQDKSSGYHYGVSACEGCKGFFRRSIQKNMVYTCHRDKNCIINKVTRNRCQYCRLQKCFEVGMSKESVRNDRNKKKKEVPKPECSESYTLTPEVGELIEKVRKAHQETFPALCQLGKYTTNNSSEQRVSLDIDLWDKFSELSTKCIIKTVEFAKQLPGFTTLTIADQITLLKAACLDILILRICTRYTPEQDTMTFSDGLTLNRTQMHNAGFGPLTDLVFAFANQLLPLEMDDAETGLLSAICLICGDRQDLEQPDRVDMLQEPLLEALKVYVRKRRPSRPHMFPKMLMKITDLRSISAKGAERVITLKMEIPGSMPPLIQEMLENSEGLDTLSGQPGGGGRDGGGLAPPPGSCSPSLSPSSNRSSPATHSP

The term AC50 denotes the concentration giving half of the maximal activity seen. As to `CN1CCN(c2ccccc2/C=C2\SCCN(c3ccc(Cl)c(Cl)c3)C2=O)CC1`, in [1], the AC50 was 5.01 µM (active). For the same compound, the compound was called inactive in [2], in test [3], in [4], in test [5], in test [6] and in [7]. Besides, the call in [8], in test [9], in test [10], in test [11], in [12] and in test [13] was inactive. The outcome in [14], in [15], in [16], in test [17] and in test [18] was inactive.

In the case of `COc1ccc([N+](=O)[O-])cc1N`, the compound was classed as inactive in test [1], in [2], in test [3], in [4], in test [5] and in test [6]. Further, the result in test [7], in test [19], in test [8], in test [9], in [10] and in [11] was inactive. Further, the compound was classed as inactive in test [12], in test [13], in [15], in test [16], in test [17] and in [18].

Regarding `CCc1ccc(CCOc2ccc(CC3SC(=O)NC3=O)cc2)nc1` (stereo not drawn), the call in test [1], in [2], in test [3], in test [4], in test [5] and in test [6] was inactive. Also, the outcome in test [7], in test [8], in test [10], in test [11], in [12] and in test [13] was inactive. The call in [20], in [16], in test [17] and in [18] was inactive. Further, in test [15], the half-maximal activity concentration (AC50) is 19.8 µM (active) and 41.4 µM (active).

Turning to `CCCCCCCCCCCCc1ccccc1S(=O)(=O)O`, the compound was called inactive in [1], in test [2], in test [3], in test [4], in test [5] and in [6]. Besides, the result in test [7], in [8], in test [9], in test [10], in test [11] and in test [12] was inactive. For the same compound, the compound was called inactive in test [13], in [14], in test [15], in [20], in test [16] and in test [17]. The compound was classed as inactive in [18].

Consider `CCCCCCC(=O)O`, for which the outcome in test [1], in test [2], in test [3], in test [4], in test [5] and in test [6] was inactive. In addition, the compound was classed as inactive in test [7], in [8], in [9], in test [10], in [11] and in test [12]. In addition, the compound was classed as inactive in test [13], in test [14], in [15], in test [16], in test [17] and in [18].

For the compound `O=C(/C=C/c1ccc(O)cc1)CC(=O)/C=C/c1ccc(O)cc1`, the AC50 in [1] is 49.4 µM (active); in [4], 77.7 µM (active); in [5], 18.9 µM (active); in test [7] it was 62 µM (active); in test [11], 26.7 µM (active); in test [13], 11.5 µM (active). Moreover, the compound was classed as inactive in test [2], in test [3], in test [6], in [8], in [9] and in [10]. Also, the compound was called inactive in [12], in test [15], in test [20], in test [16], in test [17] and in [18].
